The full list was thinned out, with hits kept by preference.
Tgondii IFNg = inhibitors of Toxoplasma gondii growth with IFN-gamma; 69,000 compounds, 3.8% hits; activity change, negative = inhibition, % (test concentration not listed); AID 1259416; Toxoplasma gondii growth in IFN-gamma-treated host cells; hits give low values; in the data active = activity change below about -70%, passing the limit was not always enough;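 also: host cells are HeLa cells infected with Toxoplasma gondii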
Of the large screens only hits and unclear results are named; the others gave an inactive call; ! = not confirmed by another sample.

COc1cccc(NC(=O)C[C@H]2CC[C@@H]3[C@@H](COc4ccc(NC(=O)C5CC5)cc4C(=O)N3C)O2)c1	none
O=C(CC1N=C2c3ccccc3N=C(SCc3cc(=O)n4cc(Cl)ccc4n3)N2C1=O)NC1CCCCC1 (stereo unspecified)	none
COc1cc(C(F)(F)F)cc(C(F)(F)F)c1C(=O)NCc1cccs1	Tgondii IFNg -81
CN1C[C@@H]2CN(C(=O)c3ccnn3C)C[C@H]2C1=O	none
CCN(CC)CCOC(=O)C(c1ccccc1)C1CCCCC1 (stereo unspecified)	Tgondii IFNg -77!
Cc1cnc(Nc2cccc(C3CCCN3C(=O)CCOc3ccccc3C)n2)s1 (stereo unspecified)	none
CCOc1ccc(N2C(=O)CC(N3CCN(Cc4ccccc4)CC3)C2=O)cc1 (stereo unspecified)	none
CC(=O)c1ccc(CN(C)Cc2nc3ccc(Cl)cc3[nH]2)cc1	none
CNC(=O)CN1CCC(Oc2cc3c(Nc4cccc(Cl)c4F)ncnc3cc2OC)CC1	none
COC(=O)c1c(NCc2ccc(SC)cc2)c2cccc(Cl)c2[nH]c1=O	Tgondii IFNg -79
COCCN1C(=O)CCc2cc(NC(=O)C3CC3)ccc21	none
Cn1cc(C(=O)O)c(=O)c2ccccc21	none
COc1cc(C(=O)NCCCCCC(=O)O)cc(OC)c1OC	none
CO[C@H]1CN(C)C(=O)c2cc(NC(=O)c3nc4ccccc4s3)ccc2OC[C@@H](C)NC[C@H]1C	none
Cc1ccc(-n2c(SCc3nc(-c4cccc(C)c4)oc3C)nc3c(=O)[nH]cnc32)cc1	none
COC(=O)c1c(NCC(C)C)c2cccc(Cl)c2[nH]c1=O	none
CCCCc1nc2ccccc2c(=O)n1NC(=O)c1c(O)c2ccccc2n(CCC)c1=O	Tgondii IFNg -114
CCN1C(=O)CCc2cc(NS(=O)(=O)c3cccc(Br)c3)ccc21	none
OCC1(CCc2ccccc2)CCN(c2ccc3ccccc3n2)CC1	Tgondii IFNg -77
O=C(Nc1cnc(N2CCOCC2)nc1)c1cc2ccccc2[nH]1	none
CN(C)c1ncc2c(n1)[C@H]1CN(C(=O)c3ccccc3)C[C@@H]1S(=O)(=O)C2	none
OC[C@H]1Nc2ccc(C#Cc3ccc(F)cc3)cc2[C@@H]2[C@H]1CCN2Cc1ccc2c(c1)OCO2	none
CC(C)c1ccc(S(=O)(=O)N2CCC3(CC2)NCCN=C3NCc2cc(F)cc(F)c2)cc1	none
COc1cc2c(Oc3ccc4[nH]c(C)cc4c3F)ncnc2cc1OCCCN1CCCC1	none
Cc1noc(C)c1NC(=O)N(C)C[C@H]1Oc2cc(C#CCN(C)C)ccc2S(=O)(=O)N([C@H](C)CO)C[C@H]1C	none
CC(C)c1ccc(CCCC(=O)N2CCC3(CC2)CN(C)CCN3C)cc1	none
COc1ccc(CN2CCCC(c3cc(=O)[nH]c(-c4cccnc4)n3)C2)cc1 (stereo unspecified)	none
CN(C)c1ncnc2c1CCN(C(=O)C(C)(C)NC(=O)c1cccs1)C2	none
CNC(=O)c1nn(C)c2c1C(C)(C)Cc1cnc(Nc3ccc(N4CCN(C)CC4)cc3)nc1-2	none
Cc1ccc(N2C(=O)CC(Sc3ccccn3)C2=O)cc1 (stereo unspecified)	none
Cc1noc2nc3c(c(C(=O)NC4CCC(n5cnnc5)CC4)c12)CCC3 (stereo unspecified)	none
O=C(Nc1ccc(F)cc1F)C1CCN(C(=O)OCc2ccccc2)CC1	none
CCN1CCN(Cc2cc(C(=O)N3CCC(N)C3)no2)CC1 (stereo unspecified)	none
Cc1ccc(Nc2nc(C(=O)Nc3cc(C)cc(C)c3)nc3ccccc23)cc1	none
CC(C)C(CNC(=O)c1ccc2c(c1)nnn2C1CCCCC1)N(C)C (stereo unspecified)	none
COc1cccc(-c2nc3c(s2)CN(C(=O)Nc2ccc(OC)cc2OC)CC3)c1	none
COc1cc2c(Nc3ccc(NC(=O)c4ccccc4)cc3)ncnc2cc1OCCCN1CCOCC1	Tgondii IFNg -76!
CN1CCOCC12CCN(c1ccc(C#N)cc1)CC2	none
CC(C)CNC(=O)C1Cn2ccnc2C2(CCN(C(=O)C3CCOCC3)CC2)O1 (stereo unspecified)	none
COc1ccc(NC(=O)CSc2nc3ccc(C)cc3cc2C#N)cc1	none
O=C(Nc1ccc2c(c1)COC2)c1ccccc1C1CCNC1 (stereo unspecified)	none
O=C(Nc1ccc2c(c1)CN(Cc1ccccc1)C2)c1nc2ncccn2n1	Tgondii IFNg -77.5
O=C(Cc1ccccn1)N1CC2(C1)[C@H](c1ccccc1)[C@H](CO)N2C(=O)c1ccncc1	none
CO[C@@H]1CN(C)C(=O)c2cc(NC(=O)c3nc4ccccc4s3)ccc2OC[C@@H](C)NC[C@@H]1C	none
COCCN1C(=O)CCc2cc(NS(=O)(=O)c3ccc(Cl)s3)ccc21	none
COc1ccc(C(=O)/C=C/c2ccc(OC(=O)c3cc(OC)c(OC)c(OC)c3)cc2)cc1	none
CCCCOc1ccc(C(=O)NCCc2sc(-c3ccc(Cl)cc3)nc2C)cc1	Tgondii IFNg -74.4
COc1ccc(C(=O)c2sc3nc(C)cc(C(F)(F)F)c3c2N)cc1OC	none
CSc1cccc(NC(=O)N2CCC(c3nc(C(=O)N4CCCC4)c(C)o3)CC2)c1	none
COc1ccc(S(=O)(=O)N2CCCc3ccccc32)cc1	Tgondii IFNg -112.6
Cc1oc(-c2ccc(C(=O)NCCCc3ccccc3)cc2)nc1CN1CCc2ccccc21	none
CC(C)CCNC(=O)c1nc(Nc2ccccc2)c2ccccc2n1	none
Cc1ccc(-c2nc(CNS(=O)(=O)c3ccc(C(C)C)cc3)c(C)o2)cc1	Tgondii IFNg -104.7
Cc1ccc(C)c(S(=O)(=O)Nc2ccc3c(c2)CCC(=O)N3CC(C)C)c1	none
CCCCN1CCC(O)(c2cnc(OC)nc2OC)CC1	none
CCOCCCNC(=O)c1nc(Nc2ccc(C)cc2)c2ccccc2n1	none
CN1c2ccc(-c3ccccc3)cc2[C@@H]2[C@@H](CCN2C(=O)CC2CC2)[C@@H]1CO	none
COc1ccc(/C=C/c2nn3c(-c4ccc(OC)c(OC)c4)nnc3s2)cc1	Tgondii IFNg -101
Cc1ccc(Nc2ccc(C(=O)N3CCCCC3)cn2)cc1	none
O=C1NC(Cc2cccc(Cl)c2)COCc2cnnn2CCC1c1ccccc1 (stereo unspecified)	none
Clc1cccc(CSc2nc(NCCc3ccccc3)c3ccccc3n2)c1	none
CCOc1ccc(-c2nc3c(s2)CN(C(=O)Nc2cc(C)ccc2OC)CC3)cc1	Tgondii IFNg -104
CN1CCCn2c(nc(CNC(=O)c3ccsc3)cc2=O)C1	none
CC(C)SCCNC(=O)c1cnn2ccn(C)c12	none
Cc1ccc(Nc2nc(-c3nnc(-c4ccc(F)cc4)o3)nc3ccccc23)cc1	none
COc1cccc(NC(=O)Cn2c(=O)ccc3cc(S(=O)(=O)N4CCCC4)ccc32)c1	none
COc1cccc(C2CCN(C(=O)c3cccc(NCC(=O)O)c3)C2)c1OC (stereo unspecified)	none
COc1ccccc1NC(=O)c1cccc(-c2cc3ccccc3oc2=O)c1	none
CC(C)N(C(=O)c1ccccc1-c1ccccc1C(=O)N(C(C)C)C(C)C)C(C)C	Tgondii IFNg -86.6
COc1ccc(OC)c(-c2noc(CN(Cc3ccccc3F)S(C)(=O)=O)n2)c1	none
CCN1CCc2noc(C3CCN(C(=O)Cn4nc(C)c5ccccc5c4=O)CC3)c2C1	none
COC(=O)c1c(NCc2ccc(F)cc2F)c2cccc(Cl)c2[nH]c1=O	Tgondii IFNg -76
CC(=O)Nc1ccsc1C(=O)N1CCN2C(=O)CN(C)C(=O)C2C1 (stereo unspecified)	none
O=C(CC(c1ccccc1)c1ccco1)N1CC(n2cccn2)C1 (stereo unspecified)	none
O=C(Nc1ccc2c(c1)CN(Cc1ccccc1)C2)c1cnc(N2CCOCC2)nc1	Tgondii IFNg -95.5
COCCN1C(=O)CCc2cc(NS(=O)(=O)c3ccc(Br)cc3)ccc21	none
